Inconclusive results are not listed. Active and inactive are the calls of the source. The call rests on the fitted dose curve; in most records, active means well fitted cell-killing curve with a large enough effect; inconclusive means small, poorly fitted or top-dose-only effect, or effect the other way; inactive means flat fitted curve, though single readings scatter. Where a SMILES comes first, the peptide text is derived from it. [ ]: non-standard residue; d: D form. ξ: configuration not given here. ξLac(3-iPr) = CC(C)CC(O)C(=O)O; NMeV = CN[CH](C(=O)O)C(C)C; βAla = NCCC(=O)O
Columns and labels:
Assay in all cases: Primary qHTS to identify gynecologic anti-cancer compounds using libraries of approved drugs and bioactive compounds (AID 1345084); further: nearly all actives have a fitted effect of over 55% in size
Conditions in all cases: Gynecologic cancer cell panel viability, ATPlite luminescence, 48 h; series mostly up to 57.5 µM
PA-1 = system: PA-1
Procedure, shortened: (§1)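 ATP-based viability (ATPlite), 1,000 cells/well, 16 h pre-incubation, 48 h compound at 37 C, 5% CO2, 15 min RT before read.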

SKOV3 = system: SKOV3
Procedure, shortened: as §1

Tov-21-G = system: Tov-21-G
Procedure, shortened: as §1

Tov112D = system: Tov112D
Procedure, shortened: as §1
On the % scale 0 is the no-effect control and ±100 the full control effect.

C[C@@H]1C[C@@H](O)[C@@]23CO[C@@H](O)[C@@H]2CCC[C@@H]3[C@@]12C[C@@H](c1ccoc1)OC2=O
inactive: Potency (PA-1) | Potency (SKOV3) | Potency (Tov-21-G) | Potency (Tov112D)

O=C(O)c1cn(C2CC2)c2cc(N3C[C@@H]4C[C@H]3CN4)c(F)cc2c1=O
inactive: Potency (PA-1) | Potency (SKOV3) | Potency (Tov-21-G) | Potency (Tov112D)

CC1OC(O[C@H]2CC[C@@]3(C)C(CC[C@]4(C)C3CC=C3C5CC(C)(C)CC[C@]5(C(=O)OC5OC(CO)C(OC6OC(COC7OCC(O)C(O)C7O)C(O)C(O)C6O)C(O)C5O)CC[C@]34C)C2(C)C)C(O)C(O)C1OC1OCC(OC2OCC(O)C(O)C2O)C(O)C1O (stereo partly drawn)
inactive: activity change, negative = cytotoxicity (PA-1) -4.41% [at 6.55 µM] | activity change, negative = cytotoxicity (SKOV3) 5.68% [at 6.55 µM] | activity change, negative = cytotoxicity (Tov-21-G) -0.908% [at 6.55 µM] | activity change, negative = cytotoxicity (Tov112D) -13.2% [at 6.55 µM]

CC(C)CC1OC(=O)C2CCCN2C(=O)CCNC(=O)C(Cc2ccccc2)NC(=O)C(C(C)C)N(C)C(=O)C(C(C)C)N(C)C1=O (stereo not drawn) (cyclo([ξLac(3-iPr)][NMeV][NMeV]F[βAla]P); configuration not given here)
inactive: Potency (PA-1) | Potency (SKOV3) | Potency (Tov-21-G) | Potency (Tov112D)

CC1(C)CCCC2(C)C(CO)C(CO)=CCC12 (stereo not drawn)
inactive: Potency (PA-1) | Potency (SKOV3) | Potency (Tov-21-G) | Potency (Tov112D)

C=C(C(=O)O)C1CC(O)C2(C)CCCC(=C)C2C1 (stereo not drawn)
inactive: Potency (PA-1) | Potency (SKOV3) | Potency (Tov-21-G) | Potency (Tov112D)

Cc1cccc(S(=O)(=O)N2CCC[C@@H]2CCN2CCC(C)CC2)c1
inactive: Potency (PA-1) | Potency (SKOV3) | Potency (Tov-21-G) | Potency (Tov112D)

CC(C)(O)C1CCC(C)(C2CCC3(C)C4CCC5C(C)(C(=O)OC6OC(CO)C(O)C(O)C6O)C(O)CC(O)C56CC46CCC23C)O1 (stereo not drawn)
inactive: Potency (PA-1) | Potency (SKOV3) | Potency (Tov-21-G) | Potency (Tov112D)

CC1(C)CC[C@]2(C(=O)O[C@@H]3O[C@H](CO[C@@H]4O[C@H](CO)[C@@H](O)[C@H](O)[C@H]4O[C@@H]4O[C@H](CO)[C@H](O)[C@H](O)[C@H]4O)[C@@H](O)[C@H](O[C@@H]4O[C@H](CO)[C@@H](O)[C@H](O)[C@H]4O)[C@H]3O)CC[C@]3(C)C(=CCC4[C@@]5(C)CC[C@H](O[C@@H]6OC[C@@H](O)[C@H](O)[C@H]6O)[C@@](C)(C(=O)O)C5CC[C@]43C)[C@@H]2C1 (stereo partly drawn)
inactive: activity change, negative = cytotoxicity (PA-1) -1.12% [at 6.55 µM] | activity change, negative = cytotoxicity (SKOV3) 19.9% [at 6.55 µM] | activity change, negative = cytotoxicity (Tov-21-G) 4.04% [at 6.55 µM] | activity change, negative = cytotoxicity (Tov112D) 5.73% [at 6.55 µM]

CC1=CC(=O)[C@H]2C(C)(C)CCC[C@]2(C)[C@@]1(O)CO
inactive: Potency (PA-1) | Potency (SKOV3) | Potency (Tov-21-G) | Potency (Tov112D)

CC[C@@H](O)C[C@@H]1C(C)=C[C@@H]2CCCC[C@@H]2[C@@]1(C)C(=O)O
inactive: Potency (PA-1) | Potency (SKOV3) | Potency (Tov-21-G) | Potency (Tov112D)

COC(=O)[C@@]1(c2ccc(C)cc2)C[C@H]1CN1CCC(O)(c2ccccc2)CC1
inactive: Potency (PA-1) | Potency (SKOV3) | Potency (Tov-21-G) | Potency (Tov112D)

C[C@@H]1CC[C@]2(C(=O)OC3OC(CO)C(O)C(O)C3O)CC[C@]3(C)C(=CCC4[C@@]5(C)CC[C@H](O)[C@](C)(C(=O)O)C5CC[C@]43C)C2[C@]1(C)O (stereo partly drawn)
inactive: Potency (PA-1) | Potency (SKOV3) | Potency (Tov-21-G) | Potency (Tov112D)

CC(=O)O[C@H]1[C@H](O[C@H]2[C@@H]3C=CO[C@@H](O[C@@H]4O[C@H](CO)[C@@H](O)[C@H](O)[C@H]4O)[C@@H]3[C@@]3(CO)O[C@@H]23)O[C@@H](C)[C@H](OC(=O)/C=C/c2ccccc2)[C@H]1OC(=O)/C=C/c1ccccc1
inactive: activity change, negative = cytotoxicity (PA-1) 16.9% [at 11.6 µM] | activity change, negative = cytotoxicity (SKOV3) 5.38% [at 11.6 µM] | activity change, negative = cytotoxicity (Tov-21-G) -0.504% [at 11.6 µM] | activity change, negative = cytotoxicity (Tov112D) 5.71% [at 11.6 µM]

COc1ccc([C@H]2CNC(=O)C2)cc1OC1CCCC1
inactive: Potency (PA-1) | Potency (SKOV3) | Potency (Tov-21-G) | Potency (Tov112D)

C=C(C)C1CC[C@]2(C(=O)O)CC[C@]3(C(=O)O)[C@H](CCC4[C@@]5(C)CC[C@H](O)C(C)(C)C5CC[C@]43C)C12 (stereo partly drawn)
inactive: Potency (PA-1) | Potency (SKOV3) | Potency (Tov-21-G) | Potency (Tov112D)

Cc1cccc(-c2[nH]c(Cc3cccc(C(N)=O)c3)nc2-c2ccc3nccnc3c2)n1
inactive: Potency (PA-1) | Potency (SKOV3) | Potency (Tov-21-G) | Potency (Tov112D)

CCN(CC)Cc1ccc(C(=O)N(CCc2ccccc2OC)[C@@H]2CCNC2)cc1
inactive: Potency (PA-1) | Potency (SKOV3) | Potency (Tov-21-G) | Potency (Tov112D)

CC1C(OC(=O)c2ccccc2)C(O)C2C(C(=O)O)=COC(OC3OC(CO)C(O)C(O)C3O)C12 (stereo not drawn)
inactive: Potency (PA-1) | Potency (SKOV3) | Potency (Tov-21-G) | Potency (Tov112D)

CO[C@H]1/C=C\O[C@@]2(C)Oc3c(C)c(O)c4c(O)c(c5c(nc6cc(C)ccn65)c4c3C2=O)NC(=O)/C(C)=C\C=C/[C@H](C)[C@H](O)[C@@H](C)[C@@H](O)[C@@H](C)[C@H](OC(C)=O)[C@@H]1C
inactive: Potency (PA-1) | Potency (SKOV3) | Potency (Tov-21-G) | Potency (Tov112D)

CC(C)C(C#N)O[C@@H]1O[C@H](CO[C@@H]2O[C@@H](C)[C@H](O)[C@@H](O)[C@H]2O)[C@@H](O)[C@H](O)[C@H]1O (stereo partly drawn)
inactive: Potency (PA-1) | Potency (SKOV3) | Potency (Tov-21-G) | Potency (Tov112D)

CC1OC(OC2CCC3(C)C(CCC4(C)C3CC=C3C5CC(C)(C)CCC5(C(=O)OC5OC(CO)C(O)C(O)C5O)CCC34C(=O)O)C2(C)C)C(O)C(O)C1O (stereo not drawn)
inactive: Potency (PA-1) | Potency (SKOV3) | Potency (Tov-21-G) | Potency (Tov112D)

Source: PubChem BioAssay (NCATS)
